# Bioassay records from PubChem BioAssay.
# HT1080-NT tox – kills 2HG-producing HT-1080-NT fibrosarcoma cells; HT-1080-NT fibrosarcoma viability, CellTiter-Glo ATP luminescence, 48 h; Potency, µM (titrated, usually from 46.1 µM), for the others: at the top dose activity, negative = less viability, usual class: cytotoxic; 1.6% of 360,000 active; AID 686970;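 further: NT is the 2HG producing partner of a matched IDH1 knockdown line; potency means the concentration at half of the fitted maximal effect; 0% = DMSO-treated cells and -100% = media-only wells without cells; nearly all actives have a fitted effect of over 55% in size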
#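 Luminescent CellTiter-Glo readout after 48 hours of compound exposure at 37 degrees C defined viability of HT-1080-NT cells. Activity was normalized to DMSO wells and cell-free media wells; concentration-response curves were fitted and assigned curve classes.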
# TDP1 cell noCPT – qHTS for Inhibitors of human tyrosyl-DNA phosphodiesterase 1 (TDP1): qHTS in cells in absence of CPT | DT40 Tdp1-/- hTDP1 cells, no CPT, ATP luminescence, 48 h | Potency, µM (top dose mostly 46.2 µM), inactives show at the top dose activity change, negative = growth inhibition, most hits filed as inhibitors | 15% of 420,000 active; further: potency means the concentration at half of the fitted maximal effect; nearly all actives have a fitted effect of over 55% in size
#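 Readout: luminescence from CellTiter-Glo after 30 min in the dark at RT. Cells: DT40 Tdp1-/- with stable hTDP1, 400/well. Exposure: compounds alone, ≥48 hr, 37 °C.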
# IL1B secr inh – blocks inflammasome-driven IL-1 beta release. 4.7% of 360,000 active. THP-1 LPS/ATP IL-1B secretion, AlphaLISA, 16 h; active compounds read low. AID 743279. activity change, % at 57.5 µM; in the data active means activity change below about -50%; inconclusive means mostly about -30% to -49%
#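 THP-1 cells pretreated 1 hr with compounds (up to 57.5 uM final), then stimulated with LPS (250 ng/mL final) plus ATP (1.25 mM final); secreted IL-1B measured by AlphaLISA after 16 hr, decreased signal indicating inhibition.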
# DT40 TDP1 CPT – DT40-hTDP1 cell growth loss with CPT; 12% of 420,000 active; Potency, µM (top dose mostly 46.2 µM), without a hit: at the top dose activity change, negative = growth inhibition, most hits filed as inhibitors; chicken DT40 Tdp1-/-;hTDP1 cells + 20 nM CPT, ATP luminescence, 48 h; further: potency means the concentration at half of the fitted maximal effect; nearly all actives have a fitted effect of over 55% in size
#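 Chicken DT40 Tdp1-/- cells stably complemented with human TDP1 were seeded at 400 cells/well in medium containing 20 nM camptothecin, exposed to pin-transferred compounds, and grown at 37 °C for at least 48 hr. Viability was read as ATP luminescence.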
# HT1080 IDH1KD tx – HT-1080 IDH1 knockdown cell toxicity (counter line) | HT-1080 IDH1 knockdown viability, ATP luminescence, 48 h | Potency, µM (titrated, usually from 46.1 µM), inactives show at the top dose activity, negative = toxicity, most hits filed as cytotoxic | 2% of 360,000 active | AID 686971;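 further: potency means the concentration at half of the fitted maximal effect; 0% = DMSO wells and -100% = cell-free medium wells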
#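 Using the IDH1-knockdown HT-1080 line run in the same batch and compound series as the NT line, viability after 48 h at 37 °C was determined by CellTiter-Glo luminescence and expressed as % activity.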
# ALOX12 inh – blocks human arachidonate 12S-lipoxygenase; P18054; purified 12hLO, xylenol orange hydroperoxide absorbance; Potency, µM (top dose mostly 108 µM), inactives show at the top dose activity change, negative = inhibition, actives largely listed as inhibitors; 1.1% of 580,000 active; further: potency means the concentration at half of the fitted maximal effect
# Target sequence (P18054 whole entry, looked up): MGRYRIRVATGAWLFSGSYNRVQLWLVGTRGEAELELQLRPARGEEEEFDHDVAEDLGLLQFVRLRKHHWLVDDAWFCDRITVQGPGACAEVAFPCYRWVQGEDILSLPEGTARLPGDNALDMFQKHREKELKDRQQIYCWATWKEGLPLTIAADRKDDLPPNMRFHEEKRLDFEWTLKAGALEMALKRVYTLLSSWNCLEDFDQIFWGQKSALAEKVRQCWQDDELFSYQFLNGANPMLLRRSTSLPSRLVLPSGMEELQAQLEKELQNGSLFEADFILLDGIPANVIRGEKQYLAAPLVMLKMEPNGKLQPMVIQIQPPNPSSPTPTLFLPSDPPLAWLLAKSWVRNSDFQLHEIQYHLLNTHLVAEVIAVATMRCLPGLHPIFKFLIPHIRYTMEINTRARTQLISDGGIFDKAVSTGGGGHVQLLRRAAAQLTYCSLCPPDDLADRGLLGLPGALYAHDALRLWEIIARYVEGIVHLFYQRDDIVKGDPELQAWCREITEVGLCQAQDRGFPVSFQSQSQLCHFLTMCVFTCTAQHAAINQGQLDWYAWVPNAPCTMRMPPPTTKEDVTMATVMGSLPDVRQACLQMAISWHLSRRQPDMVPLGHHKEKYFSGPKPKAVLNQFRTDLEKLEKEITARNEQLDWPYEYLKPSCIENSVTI
#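 Purified human 12hLO (150 nM final) in 25 mM Hepes, 0.01% Triton X-100, pH 7.0 was preincubated 15 min at room temperature with compound. Then 40 uM arachidonic acid was added, 30 min. Hydroperoxide was read by Fe-XO absorbance ratio 573/405 nm.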
# An asterisk follows results filed as active; ? = inconclusive; . = no result given; ! = not confirmed by another sample; [ ] = another dose, or the depositor's remark. This excerpt belongs to a sample that is enriched for hits. Unless noted, the call rests on the fitted dose curve; in most records, active means well fitted curve in the direction sought with a large enough effect; inconclusive means small, poorly fitted or top-dose-only effect, or another doubt; inactive means no such curve, though single readings can be large; an effect the other way counts as inactive or inconclusive. Unless noted, on the % scale 0 is the no-effect control and ±100 the full control effect.
SMILES,HT1080-NT tox,TDP1 cell noCPT,IL1B secr inh,DT40 TDP1 CPT,HT1080 IDH1KD tx,ALOX12 inh
COc1ccc(S(=O)(=O)N2CC(=O)Nc3ccccc32)cc1Cl,3.2%,-3.0%,-0.8,-4.9%,5.5%,6.31µM*
COc1ccc(N2C(=O)CC(Sc3nnnn3-c3ccc(F)cc3)C2=O)cc1 (stereo not drawn),16.4µM*,2.91µM*,-15.7,1.46µM*,4.11µM*,-0.6%
CCCCN(C=O)c1c(CC)nc2c(OCc3cccc(Cl)c3)cccn12,-3.8%,?,14.2,?,-21.8%,-26.3%
O=C(c1nccc2ccccc12)N1CCC(n2cc(-c3nc(C4CC4)no3)nn2)C1 (stereo not drawn),.,.,.,.,.,0.9%
O=C(Nc1ncccc1O)c1ccc2c(c1)OCCO2,-8.6%,14.6µM*,11.5,23.1µM*,-3.0%,-0.5%
c1ccc(C(=NN=C2CCCCCC2)c2ccccc2)cc1,.,.,.,.,.,-4.3%
CCOc1ncccc1C(=O)N(Cc1nnc(-c2ccc(Cl)cc2)o1)C(C)C,.,.,.,.,.,13.4%
COc1cc(C(=O)Nc2cccc(NC(=O)c3cccs3)c2)cc(OC)c1OC,-2.5%,20.6µM*,-26.9,20.6µM*,-0.3%,16.6%
O=C(CSc1nc2ccccc2[nH]1)c1ccc(Cl)s1,4.7%,-0.8%,3.3,-2.4%,6.3%,-14.9%
COc1ccc(C2=NN(CCC(=O)NCCc3ccccc3)C(=O)CC2)cc1,.,-12.0%,.,-23.7%,.,0.1%
CC(C)C(C)(C#N)NC(=O)CSc1nnc(-c2ccccc2)o1 (stereo not drawn),-4.4%,-7.4%,-0.5,-10.8%,15.2%,329.2%
N#C/C(=C/c1ccc(Sc2nc3ccccc3[nH]2)o1)c1cccc(F)c1,?,?,-93.6*,20.6µM*,?,?
Cc1cc2c(cc1C)C(c1ccccc1Br)CC(=O)N2 (stereo not drawn),-5.3%,?,38.5,?,-8.7%,-13.0%
C=CC[C@]12CC=CC(=O)[C@@]1(O)O[C@H](c1ccc(OC)c(OC)c1)[C@H]2C,-2.1%,5.8µM*,-114.5*,10.3µM*,-15.6%,-0.6%
COc1cc2c(cc1OC)C(COc1ccc3c(C)cc(=O)oc3c1)N(C(=O)C(C)C)CC2 (stereo not drawn),.,13µM*,.,?,.,?
O=c1oc2ccccc2c(Nc2ccc(Cl)cc2)c1[N+](=O)[O-],?,13µM*,-24.3,?,-27.4%,9.3%
CC(C(=O)Nc1ccc(C#N)cc1)N(C)CC(=O)Nc1ccccc1Br (stereo not drawn),?,?,-24.3,?,23.1µM*,9.6%
Cc1cccc(C(=O)OCC(=O)c2cc(C)ccc2C)c1,.,.,.,.,.,-30.3%
COc1ccc(S(=O)(=O)N(C)c2ccc(C(=O)N3CCCCC3)cc2)cc1OC,-11.4%,20.6µM*,45.6,7.31µM*,-6.1%,8.9%
O=C(NCC1CC1)c1csc(N2CCN(c3ccccc3F)CC2)n1,.,.,.,.,.,-7.3%
CSCc1ccc(N2CCC(C(C)N3CCCC3)CC2)nc1 (stereo not drawn),.,.,.,.,.,-0.4%
N#Cc1ccc(C(=O)N2CCN3C(=O)N(Cc4ccccc4)C(=O)[C@H]3C2)cc1,.,.,.,.,.,-1.2%[176 µM]
COc1ccc(C(=O)Nn2c(SCC(=O)N3CCC(C)CC3)nc3ccccc3c2=O)cc1,?,-20.7%,-52.9*,-17.0%,?,0.0%
COc1ccccc1NCc1cccn1-c1nnc(N2CCOCC2)s1,.,-23.8%,.,-22.1%,.,-24.2%
CC(C)c1nc(SCC(=O)Nc2nc3c(s2)CCCC3)c2ccccc2n1,?,11.2µM*,-62.7*,18.4µM*,11.2µM*,-23.1%
SMILES,HT1080-NT tox,TDP1 cell noCPT,IL1B secr inh,DT40 TDP1 CPT,HT1080 IDH1KD tx,ALOX12 inh
O=C(Cc1n[nH]c(=O)c2ccccc12)OCC(=O)c1ccc(F)cc1,-0.5%,-5.5%,8.5,-1.0%,8.4%,17.2%
Cc1ccc(NC(=O)Nc2cc3c(cc2Oc2ccccc2)n(C)c(=O)n3C)cc1F,.,.,.,.,.,0.4%
COc1ccc2sc(NC(=O)c3ccco3)nc2c1,?,-23.9%,8.0,?,-20.3%,8.91µM*
O=C(Cc1ccc(Cl)cc1)N1CCC(c2n[nH]c(=O)n2Cc2ccc(F)cc2)CC1,.,.,.,.,.,14.1µM*
Cc1cccc(N2CCN(CCCNC(=O)C3CCCN(c4ncnc5c4nc4n5CCCCC4)C3)CC2C)c1 (stereo not drawn),20.6µM*,11.6µM*,-76.7*,?,16.4µM*,-2.5%
COc1cc(CN2CCN(C(=O)c3cccc4ccccc34)CC2)cc(OC)c1OC,-0.3%,-23.5%,-0.8,-8.6%,1.1%,?
CCOC(=O)c1c(N2C(=O)CC(Sc3ccccc3C(=O)O)C2=O)sc(C)c1C (stereo not drawn),-0.1%,?,-10.8,23.1µM*,-3.6%,?
O=C(Nc1ccc(Cl)cc1)N1CCC(CN2CCCCCC2)CC1,.,23.1µM*,.,?,.,-24.8%
Cn1c(-c2ccccc2)c(Sc2ccccc2)c2cc(-c3ccc4cc[nH]c4c3)ccc21,13.8%,23.1µM*,35.3,?,3.6%,15.3%
Fc1ccc(OCc2cc(-c3cccs3)on2)c(Br)c1,.,.,.,.,.,-45.0%
COc1cc(NC(=O)c2cccs2)ccc1NC(=O)Cc1ccccc1,11.6%,-4.9%,-16.7,0.1%,3.0%,9.3%
CC1(C)C2CCC1(C)C(NC(=O)COC(=O)c1ccc(S(C)(=O)=O)c([N+](=O)[O-])c1)C2 (stereo not drawn),.,5.62µM*,.,5.01µM*,.,.
C1=CC2=NC34CCCCC3CC3=C(CCCC3)N4C2=CC1=NC1CCCCC1 (stereo not drawn),-11.8%,5.17µM*,-97.6*,5.17µM*,?,.
Cc1cccc(C2c3[nH]c4ccccc4c3CCN2Cc2ccc(C)s2)n1 (stereo not drawn),-16.9%,-27.9%,22.8,-8.6%,2.4%,1.4%
CCN1C(=O)/C(=C\c2ccc(-c3cccc(C(=O)OC)c3)o2)SC1=Nc1ccc(C(=O)O)cc1,.,.,.,.,.,50.1µM*
COc1cccc(C(=O)N2CCC3(CC2)N(C)C(=O)CS3(=O)=O)c1C,.,.,.,.,.,1.1%
Cn1cnc([N+](=O)[O-])c1Sc1nnc(-c2ccccc2)c(-c2ccccc2)n1,.,.,.,.,.,-16.9%
COc1cc2c(cc1NC(=O)c1cncc(Br)c1)oc1ccccc12,?,-23.7%,10.1,-12.0%,?,0.0%
Cc1ccc(S(=O)(=O)N2CCc3cc(C(=O)Nc4ccc(C(F)(F)F)cc4)ccc32)cc1,.,?,.,?,.,9.4%
O=C(CN1CCCC1c1cccs1)Nc1cc(S(=O)(=O)N2CCCCC2)ccc1Cl (stereo not drawn),-29.1%,?,-14.7,16.4µM*,?,217.2%
O=C(O)C[C@@H]1CCN(C(=O)NC2CCCCC2)C[C@@H]1CCN1CCN(c2ccc(F)cc2)CC1,.,.,.,.,.,7.3%
